These results are taken from PubChem BioAssay (NCATS).

Results filed as inconclusive are left out. Calls of active or inactive are those of the source. Unless noted, calls come from the whole dose curve; as a rule, active = well fitted curve in the direction sought with a large enough effect; inconclusive = small, poorly fitted or top-dose-only effect, or another doubt; inactive = no such curve, though single readings can be large; an effect the other way counts as inactive or inconclusive.

For assay [1], the target named is DNA repair nuclease/redox regulator APEX1 (Homo sapiens) (UniProt P27695). Put plainly: qHTS Validation Assay for Inhibitors of the Human Apurinic/apyrimidinic Endonuclease 1 (APE1) (AID 1705;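 note: TAMRA fluorescence gain over two minutes as APE1 cuts a quenched THF abasic duplex; % is set by controls: 0 for no effect and ±100 for the full control effect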). In short, it runs like this: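 Human APE1 was preincubated with compound for 15 min at room temperature, then 50 nM (final) THF-abasic double-stranded DNA substrate bearing 5'-TAMRA and 3'-BHQ-2 was added. Incision-driven fluorescence rise (ex 525/em 598 nm) was read kinetically.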

Assay [2] in a line: Counterscreen for APE1 Inhibitors: Fluorescent Dye Displacement Validation Assay (AID 1707).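 Note: plate controls were ThO with dsDNA and no compound for no effect and ThO without dsDNA for full effect.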 Summed up:
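ThO 250 nM + dsDNA 50 nM (THF abasic site, 5'-TAMRA), Tris-HCl pH7.5/50mM NaCl/2 mM MgCl2/0.01% Tween-20; compounds pin-transferred; ex 480/em 540 nm endpoint. Neutral = no compound; no-DNA ThO wells = negative control.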
(In general: The purpose of a counterscreen is to sort out artefacts and off-target activity.)

Assay [3] concerns the target Endonuclease 4 (Escherichia coli (strain K12)) (UniProt P0A6C1). Put plainly: Counterscreen for APE1 Inhibitors: qHTS Validation Assay for Inhibitors of Endonuclease IV (AID 1708). For activity change, negative = inhibition: % is set by controls: 0 for no effect and ±100 for the full control effect. Note: potency is the fitted concentration of half-maximal effect. In short, it runs like this:
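2 nM enzyme was preincubated with compounds for 15 min at room temperature in 50 mM Tris-HCl pH 7.5, 50 mM NaCl, 2 mM MgCl2, 1 mM DTT, 0.01% Tween-20. 50 nM THF-abasic TAMRA/BHQ-2 duplex substrate started the reaction.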

The nature of assay [4]: qHTS for differential inhibitors of proliferation of Plasmodium falciparum line 7G8 (AID 1815).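 For activity change, negative = inhibition: plate controls were vehicle wells for no effect and reference inhibitor wells for full effect.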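 Note: parasite growth measured after three days of incubation.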 Note: potency is the fitted concentration of half-maximal effect. In general terms: Quantitative high-throughput screening tests each substance at several concentrations.
Assay [5] is described as follows: qHTS for differential inhibitors of proliferation of Plasmodium falciparum line GB4 (AID 1816).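 For activity change, negative = inhibition: 0% = vehicle DMSO and -100% = reference inhibitor.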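 Note: parasite growth measured after 72 h incubation.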 Note: potency is the fitted concentration of half-maximal effect. The settings on record: Potency: Plasmodium falciparum GB4 proliferation inhibition.
The nature of assay [6]: qHTS for differential inhibitors of proliferation of Plasmodium falciparum line 3D7 (AID 1876). Note: potency is the fitted concentration of half-maximal effect.
Assay [7] in a line: qHTS for differential inhibitors of proliferation of Plasmodium falciparum line D10 (AID 1877).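 For activity change, negative = inhibition: plate controls were vehicle wells for no effect and reference inhibitor wells for full effect.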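 Note: parasites grown with compound for 72 h before DNA staining.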 Note: potency is the fitted concentration of half-maximal effect.
Assay [8] is described as follows: qHTS for differential inhibitors of proliferation of Plasmodium falciparum line W2 (AID 1883).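 For activity change, negative = inhibition: 0% = vehicle wells and -100% = control inhibitor wells.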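 Note: parasites grown with compound for 72 h before lysis and staining.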 Note: potency is the fitted concentration of half-maximal effect. The following applies: Potency: Plasmodium falciparum W2 proliferation inhibition.
Assay [9] is described as follows: qHTS for differential inhibitors of proliferation of Plasmodium falciparum line HB3 (AID 1886).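 For activity change, negative = inhibition: plate controls were vehicle for no effect and reference inhibitor for full effect.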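 Note: parasites grown with compound for 72 h before SYBR Green readout.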 Note: potency is the fitted concentration of half-maximal effect. The following applies: Potency: Plasmodium falciparum HB3 proliferation inhibition.
Assay [10] addresses RecQ-like DNA helicase BLM (Homo sapiens) (UniProt P54132). The experiment in a line: qHTS Validation Assay for Inhibitors of Bloom's syndrome helicase (BLM) (AID 2364).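 For activity change, negative = inhibition: plate controls were DMSO vehicle for no effect and enzyme-free control for full effect.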 Note: potency is the fitted concentration of half-maximal effect. Summed up:
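BLM 50 nM in 25 mM Tris-HCl pH 8.0, 5 mM NaCl, 2 mM MgCl2, 1 mM DTT, 0.01% Tween-20, 2.5 ug/ml poly(dI-dC); 15 min cpd preinc, RT. Start: 200 nM forked DNA + 2 mM ATP (final). TAMRA read, 2 reads 2 h apart.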

The nature of assay [11]: Validation of Assay for Modulators of Lamin A Splicing (AID 1459; active = well fitted curve in the direction sought with a large enough effect in the signal ratio; the % refers to the signal ratio;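 note: cells exposed to compound for two days before reading; 0% is about no effect; ratio rise marks activators and ratio drop marks inhibitors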). In short, it runs like this: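 S3 HeLa cells stably expressing a lamin A-EGFP splicing minigene and DsRed2 were seeded at 600 cells/well in Opti-MEM with 2% FBS, pin-dosed, and incubated 48 hrs at 37 °C, 5% CO2. Laser-scanning cytometry (488 nm) gave GFP/RFP total intensity ratio.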
A short description of assay [12]: qHTS for differential inhibitors of proliferation of Plasmodium falciparum line Dd2 (AID 1882).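 For activity change, negative = inhibition: compound exposure of 72 h on infected erythrocytes; plate controls were DMSO vehicle for no effect and 0.29 µM artemisinin for full effect.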 Note: nearly all actives have a fitted effect of over 65% in size. Note: potency is the fitted concentration of half-maximal effect. The following applies: Potency: Plasmodium falciparum Dd2 proliferation inhibition. Summed up:
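SYBR Green I DNA fluorescence read-out, ex 485/em 535 nm. Signals were normalized to 0.29 uM artemisinin and DMSO wells, then corrected using vehicle-only plates flanking each stack. Parasite growth ran 72 h in erythrocytes before lysis.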

In assay [13] the target is Ferritin light chain (Equus caballus) (UniProt P02791). The experiment in a line: qHTS Validation Assay for Identification of Novel General Anesthetics (AID 2323). Note: % is set by controls: 0 for no effect and ±100 for the full control effect. Summed up:
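Competitive displacement of profluorescent 1-aminoanthracene (1-AMA, 50% saturated solution in PBS) from 10 uM horse-spleen apoferritin. Compounds incubated 10 min at room temperature; fluorescence read at 380 nm excitation/535 nm emission, normalized to free 1-AMA and complex, fitted with four-parameter Hill equation.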

Assay [14] addresses ATP-dependent DNA helicase Q1 (Homo sapiens) (UniProt P46063). The experiment in a line: qHTS Validation Assay for Inhibitors of RecQ-Like Dna Helicase 1 (RECQ1) (AID 2353).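 Note: plate controls were DMSO vehicle for no effect and enzyme-free control for full effect.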 Summed up:
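50 nM RECQ1T1 preincubated 15 min with compound in Tris pH 8.0 buffer with MgCl2, DTT, Tween-20 and 2.5 ug/ml poly(dI-dC); started with 200 nM TAMRA/BHQ-2 forked duplex and 2 mM ATP. Unwinding read as fluorescence (525/598 nm), two reads 2 h apart.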

A short description of assay [15]: High Content Imaging Cell-Based qHTS for Inhibitors of the mTORC1 Signaling Pathway in MEF (Tsc2-/-, p53-/-) Cells (AID 2666).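 Note: percent of cells scored positive for phospho-rpS6 Ser235/236 immunostaining by imaging.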 Summed up:
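Read-out: % positive cells per well, with thresholds from highest- and lowest-signal wells, based on phospho-rpS6 (Ser235/236) intensity normalized to Hoechst nuclear stain. Cells: Tsc2-/-, p53-/- MEFs carrying empty vector; compound 24 hrs, 37 degree Celsius.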

Assay [16] in a line: High Content Imaging Cell-Based qHTS for Inhibitors of the mTORC1 Signaling Pathway in MEF Cells (AID 2667).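 For activity change, negative = inhibition: Tsc2-/- p53-/- MEFs stably re-expressing wild-type Tsc2 exposed 24 h; plate controls were DMSO wells for no effect and rapamycin control wells for full effect.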 Note: potency is the fitted concentration of half-maximal effect. In short, it runs like this: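 MEF (Tsc2-/-, p53-/-, WT Tsc2 re-expressed); cpd 24 h, 37 °C; PFA fix; Alexa-488 anti-p-rpS6 Ser235/236, PI, Hoechst; IN Cell imaging; Hoechst/Alexa-488 intensity ratio; % active cells, thresholds set from rapamycin and DMSO wells.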
Assay [17] is described as follows: Cytometric Cell-Based qHTS for Inhibitors of the mTORC1 Signaling Pathway in MEF (Tsc2-/-, p53-/-) Cells (AID 2660).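 Note: percent of cells above a phospho-rpS6 to PI ratio cutoff in each well; plate controls were DMSO for no effect and rapamycin for full effect.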 Summed up: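 Percent of cells positive for normalized phospho-S6 staining is reported, with the cutoff set from rapamycin (7.5 nM) versus DMSO wells. Tsc2-/-, p53-/- MEFs received compound for 24 hrs.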
A short description of assay [18]: qHTS Assay for Lipid Storage Modulators (AID 1519; calls by dose curve; for activity change, negative = inhibition: % is set by controls: 0 for no effect and ±100 for the full control effect). The settings on record: Drosophila S3 cells, BODIPY lipid droplet/cell ratio, laser cytometry, cells loaded with oleic acid; for activity change, negative = inhibition: at 57.5 µM (top of the series). Summed up: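 Cells seeded at 5,000 per well were treated with compounds over a concentration series and loaded with oleic acid (400 uM, as added). Lipid droplet fluorescence (488 nm excitation, 500-530 nm channel) was read by laser-scanning cytometry and normalized to 20 uM Triacsin C.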

Where [19] appears, read: measured here: cell count channel max response.
[20] abbreviates: measured here: lipid channel max response.

DNA repair nuclease/redox regulator APEX1 (Homo sapiens), sequence (P27695 whole entry, looked up): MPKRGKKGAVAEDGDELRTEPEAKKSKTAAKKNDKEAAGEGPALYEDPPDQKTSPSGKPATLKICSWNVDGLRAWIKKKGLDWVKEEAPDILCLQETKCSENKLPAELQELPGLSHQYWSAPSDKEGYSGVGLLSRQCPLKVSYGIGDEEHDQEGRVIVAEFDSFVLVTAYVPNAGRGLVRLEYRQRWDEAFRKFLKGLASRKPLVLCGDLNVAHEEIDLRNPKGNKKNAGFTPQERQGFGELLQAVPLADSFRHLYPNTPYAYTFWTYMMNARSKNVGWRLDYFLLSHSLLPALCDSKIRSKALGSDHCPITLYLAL
ATP-dependent DNA helicase Q1 (Homo sapiens), sequence (P46063 whole entry, looked up): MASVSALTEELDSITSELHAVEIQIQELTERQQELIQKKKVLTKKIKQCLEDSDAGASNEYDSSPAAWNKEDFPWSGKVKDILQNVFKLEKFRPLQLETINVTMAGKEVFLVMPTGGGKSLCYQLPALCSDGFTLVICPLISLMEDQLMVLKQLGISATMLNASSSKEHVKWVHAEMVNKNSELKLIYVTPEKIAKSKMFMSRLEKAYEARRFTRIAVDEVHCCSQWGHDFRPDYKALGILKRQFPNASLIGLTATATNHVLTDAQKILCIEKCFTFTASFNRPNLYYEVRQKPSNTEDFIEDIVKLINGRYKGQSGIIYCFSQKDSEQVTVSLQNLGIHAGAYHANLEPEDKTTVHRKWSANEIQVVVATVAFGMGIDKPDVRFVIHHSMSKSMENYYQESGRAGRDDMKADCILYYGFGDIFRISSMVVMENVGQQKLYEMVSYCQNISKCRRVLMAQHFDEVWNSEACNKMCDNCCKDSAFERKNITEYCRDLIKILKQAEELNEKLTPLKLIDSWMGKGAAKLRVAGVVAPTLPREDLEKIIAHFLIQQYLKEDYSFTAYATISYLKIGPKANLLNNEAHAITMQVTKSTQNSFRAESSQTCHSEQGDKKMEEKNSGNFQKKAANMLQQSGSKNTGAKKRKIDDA
RecQ-like DNA helicase BLM (Homo sapiens), sequence (P54132 whole entry, looked up): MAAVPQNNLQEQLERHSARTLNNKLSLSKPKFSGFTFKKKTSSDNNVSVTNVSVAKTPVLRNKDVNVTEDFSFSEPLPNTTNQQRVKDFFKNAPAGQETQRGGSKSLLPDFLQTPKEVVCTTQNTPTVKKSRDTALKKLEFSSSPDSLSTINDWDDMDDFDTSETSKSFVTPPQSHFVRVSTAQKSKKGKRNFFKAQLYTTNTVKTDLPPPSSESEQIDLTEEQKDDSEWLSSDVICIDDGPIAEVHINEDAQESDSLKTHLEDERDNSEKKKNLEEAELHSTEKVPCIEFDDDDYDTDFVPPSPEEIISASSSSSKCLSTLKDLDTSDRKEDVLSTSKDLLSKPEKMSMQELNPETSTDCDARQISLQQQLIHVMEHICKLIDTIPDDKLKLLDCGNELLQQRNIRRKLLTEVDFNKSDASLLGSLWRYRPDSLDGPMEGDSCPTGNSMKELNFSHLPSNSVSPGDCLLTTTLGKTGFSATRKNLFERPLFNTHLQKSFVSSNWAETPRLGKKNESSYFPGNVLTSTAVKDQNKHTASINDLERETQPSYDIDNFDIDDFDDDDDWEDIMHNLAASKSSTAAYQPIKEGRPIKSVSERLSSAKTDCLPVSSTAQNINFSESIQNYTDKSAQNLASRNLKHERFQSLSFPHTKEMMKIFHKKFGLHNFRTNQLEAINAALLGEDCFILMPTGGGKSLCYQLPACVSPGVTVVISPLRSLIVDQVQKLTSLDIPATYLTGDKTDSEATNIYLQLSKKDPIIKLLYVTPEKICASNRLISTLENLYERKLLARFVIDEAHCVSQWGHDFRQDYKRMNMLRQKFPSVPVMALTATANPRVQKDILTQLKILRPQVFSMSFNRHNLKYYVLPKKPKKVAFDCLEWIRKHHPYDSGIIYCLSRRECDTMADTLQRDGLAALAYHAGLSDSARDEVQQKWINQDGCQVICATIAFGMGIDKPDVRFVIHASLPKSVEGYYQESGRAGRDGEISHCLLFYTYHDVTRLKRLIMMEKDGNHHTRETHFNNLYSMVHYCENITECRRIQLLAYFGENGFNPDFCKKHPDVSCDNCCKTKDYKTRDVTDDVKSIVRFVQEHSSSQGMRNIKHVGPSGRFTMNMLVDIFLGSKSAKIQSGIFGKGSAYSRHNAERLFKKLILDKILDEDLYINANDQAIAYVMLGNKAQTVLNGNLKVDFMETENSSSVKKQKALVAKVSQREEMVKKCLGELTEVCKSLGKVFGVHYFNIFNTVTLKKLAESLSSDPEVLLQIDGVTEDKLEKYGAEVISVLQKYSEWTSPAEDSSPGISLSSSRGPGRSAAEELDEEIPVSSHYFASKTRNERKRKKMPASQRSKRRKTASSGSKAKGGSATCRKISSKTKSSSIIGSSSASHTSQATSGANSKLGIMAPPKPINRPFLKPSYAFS
Ferritin light chain (Equus caballus), sequence (P02791 2-175 limits assumed): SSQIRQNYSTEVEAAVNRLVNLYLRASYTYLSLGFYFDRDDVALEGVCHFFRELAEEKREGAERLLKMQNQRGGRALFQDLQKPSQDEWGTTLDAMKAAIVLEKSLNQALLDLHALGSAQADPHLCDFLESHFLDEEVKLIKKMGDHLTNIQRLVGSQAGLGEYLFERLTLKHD

With `Clc1ccc(C(c2ccc(Cl)cc2)n2cc[n+](CC(OCc3ccc(Cl)cc3Cl)c3ccc(Cl)cc3Cl)c2)cc1` (stereo unspecified), the Potency entry in assay [1] and in assay [2] was “inactive” throughout. Further, the Potency is 31.6 µM (active) in assay [3]; 7.94 µM (active) in [4]; 7.08 µM (active) in assay [5]; 3.55 µM (active) in [6]; 7.08 µM (active) in [7]; 3.98 µM (active) in [8]. Besides, the Potency in [9] is 4.47 µM (active); in [10], 28.2 µM (active).
On to `C[C@]12N[C@H](Cc3ccccc31)c1ccccc12`, for which the result in [11], in [13] and in assay [14] was inactive. The Potency result in [1], in [2], in assay [3], in assay [6], in [7] and in assay [9] was “inactive” each time. Also, the Potency result in assay [10], in assay [15] and in assay [16] was “inactive” in each case. Also, the Potency was 1.78 µM (active) in assay [5], 7.08 µM (active) in [12] and 1.58 µM (active) in assay [8].
As for `CN[C@@H]1C[C@@H](c2ccc(Cl)c(Cl)c2)c2ccccc21`, the Potency result in [1], in assay [2], in [3] and in [10] was “inactive” throughout. For the same compound, the Potency in assay [6] and in [12] was 12.6 µM (active) throughout. Further, the outcome in [14] was inactive.
With `CC(C)Oc1cccnc1N(C)C1CCN(Cc2ccccc2)CC1`, the compound was called inactive in [11], in assay [13] and in [14]. Further, the Potency result in assay [1], in [2], in assay [3], in assay [7], in assay [10] and in assay [17] was “inactive” throughout. For the same compound, the Potency entry in assay [15] and in [16] was “inactive” throughout. In addition, in [8], the Potency is 4.47 µM (active).
`Cc1c(C(=O)c2cccc3ccccc23)c2cccc3c2n1[C@H](CN1CCOCC1)CO3`: the Potency result in assay [1], in [2], in [3] and in assay [15] was “inactive” in each case. Further, the Potency is 7.94 µM (active) in [5], 12.6 µM (active) in assay [7], 4.47 µM (active) in assay [8] and 18.5 µM (active) in assay [16]. Besides, the call in [13] and in [14] was inactive.
As for `NCCc1c[nH]c2ccccc12`, the compound was called inactive in [11], in [13] and in assay [14]. Further, the Potency result in [1], in assay [2], in assay [3], in [7], in [12] and in assay [10] was “inactive” each time. For the same compound, the Potency entry in assay [17], in [15] and in [16] was “inactive” throughout.
Turning to `Cc1nc(-c2ccc(-c3ccc(C(=O)N4CCc5cc6c(cc54)C4(CCN(C)CC4)CO6)cc3)c(C)c2)no1`, the Potency result in assay [1], in assay [2], in assay [3] and in [10] was “inactive” throughout. In addition, the Potency is 5.01 µM (active) in [4]; 11.2 µM (active) in assay [5]; 12.6 µM (active) in assay [6]; 11.2 µM (active) in assay [7]; 8.91 µM (active) in assay [12]; 10 µM (active) in assay [8]. Also, the Potency in [9] was 11.2 µM (active).
With `CN[C@@H](C)[C@H](O)c1ccccc1`, the activity change, negative = inhibition in assay [18] is -15% (inactive). Besides, the max response in assay [18] (setting [19]) is -49.5%; in [18] (setting [20]), -56.7%. Further, the Potency result in [1], in assay [2] and in assay [3] was “inactive” in each case. The figures for the Potency in [4] and in assay [5] were 12.6 µM (active) and 10 µM (active), respectively. The result in assay [13] and in assay [14] was inactive.
As for `NC(CP(=O)(O)O)C(=O)O` (stereo unspecified), the compound was classed as inactive in [11], in assay [13] and in assay [14]. For the same compound, the Potency entry in assay [2], in assay [3], in assay [4], in assay [5], in [6] and in assay [7] was “inactive” throughout. The Potency result in assay [12], in [8], in assay [9], in assay [15] and in assay [16] was “inactive” throughout.
For the compound `COC(=O)[C@@H](N)CCCN=C(N)N[N+](=O)[O-]`, in assay [18], the activity change, negative = inhibition was -4.08% (inactive). Also, the max response was -4.51% in assay [18] (setting [19]) and -8.77% in [18] (setting [20]). Further, the Potency result in [15] and in [16] was “inactive” each time.
